Experiment in all cases: qHTS profiling for inhibitors of Plasmodium falciparum proliferation (AID 504749); further: nearly all actives have a fitted effect of over 60% in size
Conditions in all cases: P. falciparum in erythrocytes, SYBR Green DNA, 72 h; series mostly up to 28.7 µM
(In general: In qHTS, concentration-response curves come from the screen itself.)

One test relates to PAD. In a few lines: (§1)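 Parasite proliferation within erythrocytes, 72 h exposure. Endpoint: SYBR Green I fluorescence after overnight lysis at room temperature. Controls: 0.29 uM artemisinin, DMSO.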
In a further test the test system is PC15. In a few lines:
as §1

The next test deals with PC26. In a few lines: as §1
A further test deals with PC49. The essentials: as §1
The subject of the next test is SC27B. The essentials:
as §1

The next test deals with TAB113. The essentials: as §1
A further test deals with TAB165. The essentials: as §1
The test system of another test is W2. The essentials:
as §1

For another test, the system named is TAB109. The essentials: as §1
Another test concerns P94_40. In a few lines: as §1

Records with an inconclusive call do not appear. Active and inactive are the calls of the source. The call rests on the fitted dose curve; in most records, active means well fitted inhibition curve with a large enough effect; inconclusive means small, poorly fitted or top-dose-only effect; inactive means flat fitted curve, though single readings scatter.
Potency means the concentration at half of the fitted maximal effect.

Consider `CC(C)COC(=O)c1ccc(N)cc1`, for which the Potency result with PAD, in the test on PC15, in the test with PC26, in the test on PC49, with SC27B and in the test on TAB113 was “inactive” in each case. For the same molecule, the Potency result in the test with TAB165 and in the test with W2 was “inactive” throughout.
`O=C(CCCN1CCC(O)(c2ccc(Br)cc2)CC1)c1ccc(F)cc1`: the figures for the Potency in the test on PC49, in the test on TAB109 and in the test with W2 were 0.398 µM (active), 3.16 µM (active) and 1.44 µM (active), respectively. The Potency result in the test with SC27B was “inactive”.
As to `NC(CS)C(=O)O` (stereo not drawn), the Potency in the test with P94_40 is 12.6 µM (active); with TAB109, 10 µM (active); with TAB113, 10 µM (active); in the test on W2, 4.26 µM (active).
On to `CC(C)=CCC1C(=O)N(c2ccccc2)N(c2ccccc2)C1=O`, for which the Potency result in the test on PC15, in the test on PC49 and in the test with TAB109 was “inactive” each time.
Regarding `O=c1c(-c2ccccc2)c1-c1ccccc1`, the Potency is 12 µM (active) in the test with PC26, 11.2 µM (active) with SC27B, 10 µM (active) in the test with TAB165 and 15.1 µM (active) in the test on W2.
Take `CCN(CCCc1ccccc1)CCCc1ccccc1`: the Potency entry with PAD, in the test with PC15, in the test on PC26, in the test with PC49 and with SC27B was “inactive” in each case. Further, the Potency with W2 was 1.28 µM (active).
In the case of `Cc1cccc(C)c1NC(=O)CN1CCN(CCCC(c2ccc(F)cc2)c2ccc(F)cc2)CC1`, the Potency result with PC15, in the test on PC49 and in the test with TAB113 was “inactive” each time. Moreover, the Potency in the test with W2 is 4.55 µM (active).
For the molecule `COC(=O)[C@H]1[C@H]2C[C@H]3c4[nH]c5ccccc5c4CCN3C[C@H]2CC[C@@H]1O`, the Potency entry in the test on PC26 and in the test with W2 was “inactive” each time.
Consider `OC(CCN1CCCCC1)(c1ccccc1)c1ccccc1`, for which the Potency is 10 µM (active) in the test with P94_40, 8.91 µM (active) in the test on TAB113, 14.1 µM (active) in the test on TAB165 and 4.26 µM (active) in the test on W2.
For the molecule `Clc1ccc2c(c1)CCc1cccnc1C2=C1CCNCC1`, the Potency is 13.5 µM (active) in the test on PC26 and 3.38 µM (active) in the test with W2. The Potency result with SC27B is “inactive”.
Consider `CCCCCCCCCCCCCCNCCO`, for which the Potency entry with PC26, in the test on PC49, in the test with SC27B, in the test on TAB109, with TAB113 and in the test on TAB165 was “inactive” in each case. Besides, the Potency in the test with W2 is 9.53 µM (active).
As to `CN(C)CCOc1ccccc1Cc1ccccc1`, the figures for the Potency in the test on PC49, in the test with TAB109 and in the test with W2 were 2.51 µM (active), 3.16 µM (active) and 0.0536 µM (active), respectively.
Consider `Cc1ccc(O)c2ncccc12`, for which the Potency result with PAD, in the test with PC15, in the test with PC26, with PC49 and in the test on SC27B was “inactive” throughout.
Take `CC(=O)OCC(=O)[C@@]1(OC(C)=O)[C@@H](C)C[C@H]2[C@@H]3C[C@H](F)C4=CC(=O)C=C[C@]4(C)[C@@]3(F)[C@@H](O)C[C@@]21C`: the Potency entry in the test with PC15, with PC26, in the test on PC49, with SC27B, in the test on TAB109 and with TAB165 was “inactive” each time. Further, the Potency with W2 is 6.01 µM (active).
For `O=S1(=O)c2cccc3cccc(c23)N1CCCN1CCN(c2ccc(F)cc2)CC1`, the Potency entry in the test with PAD, with PC15, with PC49, in the test with SC27B, in the test with TAB109 and with TAB113 was “inactive” throughout. Also, the Potency entry in the test with TAB165 and in the test with W2 was “inactive” throughout.
Take `CO/N=C1\CN(c2nc3c(cc2F)c(=O)c(C(=O)O)cn3C2CC2)CC1CN` (stereo not drawn): the Potency result with PC49 is “inactive”. For the same molecule, the results for the Potency with TAB109 and with W2 were 5.01 µM (active) and 5.36 µM (active), respectively.
As for `C=C(CC)C(=O)c1ccc(OCC(=O)O)c(Cl)c1Cl`, the results for the Potency in the test with TAB113 and with TAB165 were 14.1 µM (active) and 12.6 µM (active), respectively.
Consider `O=C(CCN1CCC(c2ccccc2)C1)c1ccc2c(c1)OCCO2` (stereo not drawn), for which the Potency entry with PAD, with PC15, with PC26, in the test on PC49, in the test on SC27B and with TAB109 was “inactive” in each case. The Potency result in the test with TAB113, with TAB165 and in the test with W2 was “inactive” throughout.
Turning to `Cc1ccc(C(=O)C(C)CN2CCCCC2)cc1` (stereo not drawn), the Potency entry in the test with PC49 and in the test with SC27B was “inactive” each time. Also, the Potency with W2 is 6.01 µM (active).
In the case of `O=C1OCCN1/N=C/c1ccc([N+](=O)[O-])o1`, in the test with PC15, the Potency entry was “inactive”. Also, the Potency was 7.94 µM (active) in the test with TAB109, 11.2 µM (active) in the test on TAB165 and 15.1 µM (active) in the test on W2.
Regarding `CC/C(=C(/CC)c1ccc(O)cc1)c1ccc(O)cc1`, the Potency result with PAD, in the test on PC26, in the test with PC49 and in the test on TAB109 was “inactive” each time.
For the molecule `CN1CCN(C(c2ccccc2)c2ccccc2)CC1`, the Potency result in the test on PAD, in the test on PC15, in the test with PC49, in the test with SC27B, in the test on TAB109 and with TAB113 was “inactive” in each case. The Potency entry in the test on TAB165 is “inactive”. For the same molecule, in the test with W2, the Potency was 2.56 µM (active).
Regarding `CC(C)N=C(N)/N=C(\N)Nc1ccc(Cl)cc1`, the Potency is 0.708 µM (active) in the test on PC15, 1.61 µM (active) in the test on PC26 and 1.28 µM (active) in the test with W2. Moreover, the Potency entry in the test on TAB113 was “inactive”.
In the case of `CNCCC=C1c2ccccc2CCc2ccccc21`, in the test with W2, the Potency is 1.51 µM (active).
For the molecule `C[C@@H](CN(C)C)CN1c2ccccc2Sc2ccccc21`, the Potency entry with PAD, in the test on PC15, in the test with PC49, with SC27B, with TAB109 and in the test with TAB113 was “inactive” each time. Further, the Potency result in the test on TAB165 was “inactive”.
Take `CC(=O)N/N=C/c1ccc([N+](=O)[O-])o1`: the Potency entry in the test on PC26 and with PC49 was “inactive” each time. Further, the Potency is 6.31 µM (active) in the test with TAB109 and 12.6 µM (active) with TAB165.
For `CCN(CC)CCOc1ccc(C(O)(Cc2ccc(Cl)cc2)c2ccc(C)cc2)cc1` (stereo not drawn), the Potency in the test on TAB165 was 10 µM (active); in the test on W2, 6.01 µM (active).
`C#C[C@]1(O)CC[C@H]2[C@@H]3CCc4cc(OC5CCCC5)ccc4[C@H]3CC[C@@]21C`: the Potency result in the test on PAD, in the test on PC15, in the test on PC26, in the test on PC49, in the test with TAB109 and with TAB165 was “inactive” throughout.
Consider `Oc1c(I)cc(I)c2cccnc12`, for which the Potency in the test on P94_40 was 11.2 µM (active). Further, the Potency entry in the test with PC49, in the test on SC27B and in the test on TAB113 was “inactive” throughout.
With `Oc1ccc(O)cc1`, the Potency entry in the test with PAD, in the test with PC15, in the test with PC49, in the test with SC27B and in the test on TAB109 was “inactive” each time. In addition, in the test with W2, the Potency was 12 µM (active).
Regarding `c1ccc(CNCCNCc2ccccc2)cc1`, the values for the Potency in the test with PC49 and with W2 were 3.55 µM (active) and 4.26 µM (active), respectively.
As to `CCN(CC)CCNC(=O)COc1ccc(Cl)cc1`, the Potency with PAD was 11.2 µM (active); in the test on SC27B, 11.2 µM (active); in the test on TAB165 it was 11.2 µM (active); in the test with W2, 13.5 µM (active). Besides, the Potency result with PC15 and in the test with TAB113 was “inactive” throughout.
On to `CCCCCCCCCCOCC(O)CN` (stereo not drawn), for which the Potency result in the test on TAB113 was “inactive”.
